About 83,000 compounds went through this panel and 20% of them were active in at least one assay; those are over-represented in the sample as a whole.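 Single-concentration screen, 48 h exposure, 96-well plates. Endpoint: percent growth. Below 10 = active.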 Calls of active or inactive are those of the source.
Test system: LOX IMVI melanoma
Test: NCI-60 one-dose screen, 48 h (100 = growth as untreated, 0 = no growth, -100 = all killed)
Details: 10 µM unless noted

SMILES | growth
COCCn1cc(-c2csc(-c3c[nH]c4ccccc34)n2)c2cccnc21 | 34.1% (inactive)
CCN(CC)c1ccc(-c2cc(-c3cc(OC)c(OC)c(OC)c3)nc(N3CCC(O)CC3)c2C#N)cc1 | -27.8% (active)
CN1C(=O)/C(=C/c2ccc(C(=O)Nc3ncc(Cc4cccc(C(F)(F)F)c4)s3)cc2)SC1=S | 35% (inactive)
Nc1ncnc2c1N=C(c1ccc(Cl)cc1)CC(c1cccc(Nc3ccnc4cc(Cl)ccc34)c1)N2 (stereo not given) | 45.5% (inactive)
COCCn1cc(-c2nc(-c3cc4cccnc4n3C)cs2)c2ccccc21 | 38.7% (inactive)
COC(=O)[C@]1(C)CCC[C@]2(C)[C@H]3C[C@@H]4[C@H]5[C@@H]6CC/C(=N\OCC/C(N)=N/O)[C@H]5[C@@]3(CC[C@H]21)CC4(C(C)C)O6 | 69% (inactive)
Cc1cccc(-c2nc(C(C)C)sc2-c2ccnc(NCCCNS(=O)(=O)c3ccc(Cl)cc3)c2)c1 | 75% (inactive)
O=C(/C=C/C12c3ccccc3C(c3ccccc31)C1C(=O)NC(=O)C12)c1ccc(Cl)cc1Cl (stereo not given) | -25.6% (active)
CC(C)(C)CC(C)(C)Nc1c(-c2c(O)c3ccccc3oc2=O)nc2sc3ccccc3n12 | 36.4% (inactive)
CN(C)CCC(CCN(C)C)(C(=O)O)c1ccccc1 | 106% (inactive)
Cn1c(=O)[nH]c(=O)c2nc3c(nc21)-c1ccccc1C3=O | 95.9% (inactive)
C=C(c1ccc(C(=O)O)c(F)c1)c1cc2c(cc1C)C(C)(C)CCC2(C)C | 93.9% (inactive)
C=C1C(=O)O[C@H]2[C@H]1CC/C(COC(=O)C(=O)c1c[nH]c3ccc(Cl)cc13)=C\CC[C@@]1(C)O[C@@H]21 | -92.7% (active)
N#Cc1c(-c2ccc(Br)cc2)nc2c(N=Nc3ccc(S(N)(=O)=O)cc3)c(N)nn2c1N | 28.9% (inactive)
CCN(CC)CCN1C(=O)c2c(c3c4ccccc4[nH]c3c3ccc4ccccc4c23)C1=O | -88.3% (active)
O=C(/C=C/c1ccccc1)N(C1CCCCC1)C1CCCCC1 | 92.3% (inactive)
CC1(C)CC[C@]2(CO)CC[C@]3(C)[C@](O)([C@H](O)C[C@@H]4[C@@]5(C)CCCNC(C)(C)[C@@H]5CC[C@]43C)[C@@H]2C1 | 87.8% (inactive)
Nc1nc(N(Cc2ccccc2)c2ccccc2)c2cn[nH]c2n1 | 53% (inactive)
CN1CC(c2ccc(Br)cc2)C(C(=O)c2ccc(Br)cc2)C12C(=O)Nc1ccccc12 (stereo not given) | 79.8% (inactive)
Nc1nc(C(=O)N/N=C/c2ccc(F)cc2)nn1-c1ccc(S(N)(=O)=O)cc1 | 94.1% (inactive)

SMILES | growth
COc1ccc(-c2nc(SCC(=O)Nc3nc4ccc(C)cc4s3)[nH]c(=O)c2C#N)cc1OC | 90.4% (inactive)
CNC(=O)NCC1OC(n2cnc3c(NC(=O)Nc4ccccc4)ncnc32)C2OC(=O)CC12 (stereo not given) | 62.7% (inactive)
COc1ccc(NC(=O)c2ccc(Nc3ncnc4c3cnn4-c3cccc(F)c3)cc2)cc1 | 96% (inactive)
CC(C)NS(=O)(=O)/N=C1\NC(=O)NC1=C(Cl)Cl | 94.8% (inactive)
Cc1ccc2cnc(N)c(C#Cc3cc(C(=O)Nc4ccc(CN5CCN(C)CC5)c(C(F)(F)F)c4)cnc3C)c2c1 | -71% (active)
Cc1nn(-c2ccc([N+](=O)[O-])cc2)c2ncnc(N/N=C/c3ccccc3O)c12 | 6.25% (active)
CC(C)(C)OC(=O)CN1CCc2c(sc3ncnc(N4CCN(c5ccc(F)cc5)CC4)c23)C1 | 96.7% (inactive)
COC(=O)[C@@]1(C)CC[C@]2(C)CC[C@]3(C)C4=CC=C5C(=CC(=O)C(O)=C5C)[C@]4(C)[C@@H](O)C[C@@]3(C)[C@@H]2C1 | -56.3% (active)
Cc1cc(Cl)nc(N2CCN(CCNc3ccnc4cc(Cl)ccc34)CC2)n1 | -14.6% (active)
Cc1ccc(C)c2c1sc1nc(N3CCOCC3)c(C#N)c(=O)n12 | 67% (inactive)
COc1ccc2c(c1)CC[C@@H]1[C@@H]2CC[C@]2(C)c3c(cc(C#N)c4c3sc3ccccc34)C[C@@H]12 | 96.8% (inactive)
C=C1C(=O)O[C@H]2[C@H]1CC/C(COC(=O)NCc1ccc(Cn3c(=O)sn(-c4ccc(I)cc4)c3=O)cc1)=C\CC[C@@]1(C)O[C@@H]21 | 69.4% (inactive)
O=C(O)CC(C(=O)O)/C(=C\c1ccccc1)c1ccccc1 (stereo not given) | 99.1% (inactive)
CCN(CC)CCOc1ccc(Nc2ncc3cc(-c4c(Cl)cccc4Cl)c(=O)n(CCOC)c3n2)cc1 | -77.6% (active)
O=C(c1ccc(Br)cc1)C(Br)C(c1ccc(Cl)cc1)C(c1ccccc1)[N+](=O)[O-] (stereo not given) | 102% (inactive)
CN1CCOCCN(C)Cc2ccc3ccc(cc3c2)CN(C)CCOCCN(C)Cc2ccc3ccc(cc3c2)C1 | 93.8% (inactive)
COc1ccc(CN2C(=O)OC(C)(COC(C)=O)C2=O)cc1 (stereo not given) | 100% (inactive)
CN(C)c1ccc(/C=N\NC(=O)c2ccc3nc(-c4ccc(Cl)cc4)[nH]c3c2)cc1 | 34% (inactive)
COCCn1cc(-c2csc(-c3c[nH]c4ccc(F)cc34)n2)c2cccnc21 | 21.8% (inactive)
C/C(Cc1ccc(Cl)cc1)=C(\c1ccc(OCCN2CCCCCC2)cc1)c1ccc(OC(=O)c2ccccc2)cc1 | -21.8% (active)
